Measured values from PubChem BioAssay AID371 (SRMLSC, 2006).
Screen size: about 3,300 compounds; about 280 (8.5%) were called active. This is one part of a sample in which actives are shown more often than they occur. Values without a mark were called inactive.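 Rule for the calls: active = mean growth inhibition over the two runs of 50% or more; inactive = mean growth inhibition under 50%.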

test: A549 NSCLC cell proliferation inhibitors – ATP luminescence, human non-small cell lung line, primary screen (AID 371); settings: at 10 µM, active compounds read high;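 note: compound exposure lasted 72 h before the ATP read; 0% = untreated cell signal and 100% = no luminescence left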

SMILES | growth inhibition
CN(CCCCCNC(=O)/C=N/O)Cc1ccccc1 | -0.65%
CCOc1cc2nc(-c3ccc(OC)c(OC)c3)nc(N3CCOCC3)c2cc1OC | 66.5% (active)
CCC(C(=O)Nc1nccs1)(C(F)(F)F)C(F)(F)F | 12.8%
c1ccc(-c2ccc(C(c3ccccc3)n3ccnc3)cc2)cc1 (centres undefined) | 78.7% (active)
COc1ccc(C2=Nn3c(nnc3-c3ccccn3)SC2)cc1OC | 3.8%
Nc1nc(Cl)nc2c1ncn2[C@@H]1O[C@H](CO)[C@@H](O)[C@H]1O | 33.3%
Cc1ccccc1N1C(=O)CC(Sc2nnc(-c3ccccc3)o2)C1=O (centres undefined) | 56.6% (active)
CC1(C)Cc2c(C#N)c(N3CCOCC3)nc(Cc3ccccc3)c2CO1 | 16.7%
N#C/C(C(=O)N1CCOCC1)=C1/SC(Cc2ccccc2)C(=O)N1c1ccccc1 (centres undefined) | 0%
CCN(CC)CCNc1ncnc2c1[nH]c1ccc(OC)cc12 | 42.2%
N#CC1=C(N)N(c2ccccc2)C(c2ccccc2)C1(C#N)C#N (centres undefined) | 21.4%
CCOC(=O)c1cc2c(=O)n3cccc(C)c3nc2n(CCc2ccccc2)c1=N | 16.5%
Nc1nnc(-c2cccc(Cl)c2Cl)c(N)n1 | 14.4%
c1ccc(N2CCN(c3nc(NCc4ccco4)c4ccccc4n3)CC2)cc1 | 90.4% (active)
O=c1cc(N2CCCCC2)nc2n1CCCS2 | 8.96%
Cc1cc2c(C)nc(Cc3ccccc3)nc2o1 | 1.92%
COc1cccc(-c2nc(N3CC(C)CC(C)C3)c3ccccc3n2)c1O (centres undefined) | 30.1%
Cc1c(NC(=O)c2coc(=O)c(Br)c2)c(=O)n(-c2ccccc2)n1C | 80.5% (active)
CCCOC(=O)C1[C@H]2C(=O)N(Cc3ccco3)C[C@]23C=C[C@H]1O3 (some centres undefined) | 9.74%
COCCOC(=O)C1=C(C)NC(SCC(=O)NC(C)(C)C)=C(C#N)C1c1ccco1 (centres undefined) | 32.6%

SMILES | growth inhibition
COC(=O)c1ccc(Oc2nc3ccccc3n3c(C)nnc23)cc1 | -4%
CCCCCC(=O)O[C@]1(C(C)=O)CC[C@H]2[C@@H]3CCC4=CC(=O)CC[C@]4(C)[C@H]3CC[C@@]21C | 73.5% (active)
O=C(NCCN1CCOCC1)c1cc2n(n1)C(C(F)(F)F)CC(c1ccc(F)cc1)N2 (centres undefined) | 2.7%
CCN(CC)CCNC(=O)c1c(C)oc2cc(Br)c(OC)cc12 | 29.2%
COC(=O)C1=C(N)Oc2cc(C)oc(=O)c2C1c1ccncc1 (centres undefined) | -1.55%
CCOC(=O)c1c(C)[nH]c(/C(C)=N/O)c1C | 12.8%
COc1ccc(-c2ncncc2-c2csc(C)n2)c(O)c1 | 3.39%
Cc1cc(-c2ccccc2)nnc1NCCN1CCOCC1 | -7.35%
COc1ccccc1OCC(=O)Nc1ccc(S(=O)(=O)Nc2cc(C)nc(C)n2)cc1 | 5.4%
Cc1[nH]nc(-c2ccc(O)cc2O)c1Oc1ccccc1 | 56.1% (active)
O=C(Nc1ccc2c(c1)OCO2)c1cncc(Br)c1 | 4.86%
COc1cc(-n2c3nc4ccccc4nc3c3c(=O)n(Cc4ccco4)cnc32)cc(OC)c1OC | 4.1%
CCN(CC)CCN1C(=O)C(O)=C(C(=O)c2cc3ccccc3o2)C1c1cccnc1 (centres undefined) | -1.01%
COc1cc(-c2nn3c(-c4cccnc4)nnc3s2)cc(OC)c1OC | 14%
CC(O)CNc1nc2c(c(=O)n(C)c(=O)n2C)n1Cc1cccc(C(F)(F)F)c1 (centres undefined) | 22.2%
CC(C)c1nc(NCCN2CCOCC2)c(C#N)c2c1COC(C)(C)C2 | 20.7%
CN(C)CCN(Cc1ccccc1)c1ccccn1 | 0.66%
CC(C)COc1ccc(C(=O)OCCN2CCOCC2)c(O)c1 | 12.1%
COc1ccc(C(O)C(CN2CCOCC2)c2ccccc2)cc1 (centres undefined) | 2.01%
Cn1c(OCc2cccnc2)nc2c1c(=O)n(Cc1ccc(Cl)cc1)c(=O)n2C | 35.5%

SMILES | growth inhibition
COCCOC(=O)c1c(C)oc2ccc(OC(=O)COc3c(F)c(F)c(F)c(F)c3F)cc12 | 5.03%
Cn1c(OCc2ccco2)nc2c1c(=O)n(Cc1ccc(Cl)c(Cl)c1)c(=O)n2C | 59% (active)
CCOC(=O)c1c(C)[nH]sc1=S | 3.75%
CCC(C(=O)OCCN(CC)CC)c1ccccc1 (centres undefined) | 5.51%
O=C(NC1CCCCC1)[C@H](O)[C@@H](O)C(=O)NC1CCCCC1 | -22.3%
Cc1ccc(CNC(=O)c2cc3c(=O)n4ccccc4nc3n(Cc3ccco3)c2=N)cc1 | 92.5% (active)
Cc1cc(C)n(S(=O)(=O)Cc2ccccc2)n1 | 6%
CCC(C(=O)Nc1ncn[nH]1)(C(F)(F)F)C(F)(F)F | 2.05%
Cc1cc(=O)oc2cc(OCCSCCN3CCOCC3)ccc12 | 8.74%
Cc1cccc(-n2ncc3c(NCc4ccco4)ncnc32)c1 | 63% (active)
CSc1nc(N)nc(SCC(=O)CC(=O)OC(C)C)c1C#N | 7.59%
O=C(NCc1cccnc1)/C(=N\O)c1ccccc1 | 0.76%
N#Cc1c(SCC(N)=O)nsc1SCc1ccc(Cl)cc1 | 23.5%
c1cncc(-c2nnc3sc(C4CCCCC4)nn23)c1 | 25.4%
c1csc(-c2nn3c(C4CCCCC4)nnc3s2)c1 | 7.39%
N=c1c(C(=O)NCc2ccccc2)cc2c(=O)n3ccccc3nc2n1Cc1ccco1 | 90.5% (active)
O=C1C2ON(c3ccccc3)C(c3cccnc3)C2C(=O)N1c1ccccc1 (centres undefined) | -1.13%
CCN(CC)CCCN1C(=O)C(=O)/C(=C(/O)c2ccc3c(c2)CC(C)O3)C1c1cccnc1 (centres undefined) | 1.89%
CC[C@H]1CN2CCc3cc(OC)c(OC)cc3[C@@H]2C[C@@H]1C[C@H]1NCCc2cc(OC)c(OC)cc21 | 78.5% (active)
